In the supplement of paper PMC9337992:
± gives the standard deviation of the averaged measurements.

Test system: MDAMB436
Assay: cell proliferation (confluence) relative to DMSO control; higher = less growth inhibition
Conditions: 5 uM; 6 d
Method: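 Epigenetic chemical probe screen: 15 TNBC cell lines, 500 cells per well in 384-well plates, treated with 5 uM of each of 36 SGC probes for 6 d. Confluency was imaged by IncuCyte ZOOM and normalised to DMSO control wells. Four replicate wells per compound.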

| SMILES | cell proliferation [%] |
| --- | --- |
| COc1cc(C(=O)N2CC[C@@H](O)[C@@H](N)C2)cc2nc(-c3cc4ccccc4n3CC3CC3)n(C)c12 | 76.4 ± 6.2 |
| c1ccc([C@@H]2C[C@H]2NC2CCNCC2)cc1 | 93.8 ± 3.3 |
| O=C(O)CNC(=O)c1c(O)c2ccccc2n(Cc2ccccc2)c1=O | 96.4 ± 0.42 |
